According to ChEMBL document CHEMBL5058541:

Legend:
[1] = target: Bromodomain-containing protein 4 (Homo sapiens) (UniProt O60885); conditions: Compound concentration 20.0 uM, Protein concentration 2.0 uM, Result type QC Liability
[2] = target: T1, Transcription intermediary factor 1-alpha (Homo sapiens) (UniProt O15164); conditions: Compound concentration 20.0 uM, Protein concentration 2.0 uM, Result type QC Liability
T1 sequence (whole entry): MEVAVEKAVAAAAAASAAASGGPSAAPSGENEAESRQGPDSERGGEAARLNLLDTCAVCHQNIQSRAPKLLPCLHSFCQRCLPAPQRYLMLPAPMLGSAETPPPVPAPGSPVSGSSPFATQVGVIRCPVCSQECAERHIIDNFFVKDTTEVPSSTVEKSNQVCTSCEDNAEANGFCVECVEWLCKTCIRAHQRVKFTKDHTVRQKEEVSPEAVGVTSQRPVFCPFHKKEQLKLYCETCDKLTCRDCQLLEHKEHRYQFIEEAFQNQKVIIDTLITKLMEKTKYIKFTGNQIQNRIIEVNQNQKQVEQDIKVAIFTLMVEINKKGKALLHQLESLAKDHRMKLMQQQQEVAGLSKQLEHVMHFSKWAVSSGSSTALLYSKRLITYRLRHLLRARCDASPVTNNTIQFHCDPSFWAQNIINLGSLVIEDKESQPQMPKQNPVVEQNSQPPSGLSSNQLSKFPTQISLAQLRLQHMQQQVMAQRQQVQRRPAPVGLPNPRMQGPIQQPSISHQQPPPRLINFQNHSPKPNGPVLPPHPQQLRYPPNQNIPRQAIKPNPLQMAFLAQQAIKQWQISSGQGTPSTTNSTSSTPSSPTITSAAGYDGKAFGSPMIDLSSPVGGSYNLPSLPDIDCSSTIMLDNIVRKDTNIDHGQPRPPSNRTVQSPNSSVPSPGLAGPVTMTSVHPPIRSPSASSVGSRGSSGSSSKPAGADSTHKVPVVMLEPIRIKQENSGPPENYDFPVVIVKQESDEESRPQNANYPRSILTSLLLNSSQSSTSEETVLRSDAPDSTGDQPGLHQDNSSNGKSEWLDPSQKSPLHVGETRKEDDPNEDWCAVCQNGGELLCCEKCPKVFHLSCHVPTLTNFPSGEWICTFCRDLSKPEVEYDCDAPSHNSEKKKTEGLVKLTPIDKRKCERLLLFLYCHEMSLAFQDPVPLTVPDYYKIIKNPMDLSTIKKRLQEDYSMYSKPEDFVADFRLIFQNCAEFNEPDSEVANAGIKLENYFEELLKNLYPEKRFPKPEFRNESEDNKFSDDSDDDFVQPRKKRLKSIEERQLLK

Row | Compound | ΔTm [1] [c] | ΔTm [2] [c]
1 | CS(=O)(=O)N1CCCC(NC(=O)[C@H](CCC2CCCCC2)NC(=O)c2ccc(CNC(=O)c3cnc4ccccn34)cc2)C1 (stereo partly drawn) | 0.345 | 0.0818
2 | O=C(NCCCN1CCOC1=O)c1cnc(NCc2cc(Br)ccc2Br)nc1NC1CCCC1 | 0 | 0
3 | CN(c1ncccc1CNc1ccnc(-c2nc3c(F)c(Cl)ccc3[nH]2)n1)S(C)(=O)=O | -0.76 | -0.07
4 | CN(C)C(=O)c1ccc(-c2cc(C(=O)N[C@@H]3CCc4ccccc43)no2)cc1O | -0.51 | -0.594
